In PubChem BioAssay (Tox21):
Inconclusive results are not listed. Active and inactive are the calls of the source. Unless noted, calls follow the shape of the dose curve; as a rule, active = well fitted cell-killing curve with a large enough effect in the repeat runs (not every such curve was filed as active); inconclusive = weak or mixed curves, or effect the other way; inactive = no such curve, though single readings can be large or run the other way.

biological target: Nuclear receptor subfamily 1 group I member 3 (Homo sapiens) (UniProt Q14994); experiment: qHTS assay to identify small molecule agonists of the constitutive androstane receptor (CAR) signaling pathway (AID 1224839; active = well fitted activation curve with a large enough effect in the repeat runs; also: nearly all actives have a fitted effect of over 15% in size;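 as to activation: HepG2 cells stably carrying human CAR and a CYP2B6 luciferase reporter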); conditions: HepG2 hCAR CYP2B6-luciferase, agonist mode, 24 h; series mostly up to 42.5 µM; activation: at the top concentration
Summary of the method: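 In this screen, CAR-driven CYP2B6 promoter activity is measured by luminescence in HepG2-CYP2B6-hCAR cells after 24 h with test compounds and 0.75 uM PK11195 (final concentration).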
% is scaled to controls: 0 for no effect and ±100 for the full control effect; potency is read from the fitted curve at half-maximal effect.

Nuclear receptor subfamily 1 group I member 3 (Homo sapiens), sequence (Q14994 whole entry, looked up): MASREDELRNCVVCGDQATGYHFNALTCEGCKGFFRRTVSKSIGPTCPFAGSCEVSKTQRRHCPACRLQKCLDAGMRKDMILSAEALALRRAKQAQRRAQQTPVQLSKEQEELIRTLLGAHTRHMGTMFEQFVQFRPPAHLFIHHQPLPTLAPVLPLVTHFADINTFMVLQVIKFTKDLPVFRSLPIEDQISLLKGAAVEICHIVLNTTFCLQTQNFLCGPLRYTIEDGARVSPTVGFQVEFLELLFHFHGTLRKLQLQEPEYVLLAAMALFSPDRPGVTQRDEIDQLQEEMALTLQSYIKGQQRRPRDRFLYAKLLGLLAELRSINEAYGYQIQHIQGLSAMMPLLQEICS

| SMILES | activation | Potency |
| --- | --- | --- |
| CCCCc1nc2cccnc2n1Cc1ccc(-c2ccccc2-c2nnn[nH]2)cc1 | 9.19% [at 92.4 µM] (inactive) | – |
| COc1ccc(C(=O)Nc2nc3ccccc3c(NCc3ccccc3)c2C#N)cc1 | – | 21.7 µM (active) |
| CCCCC/C=C\C/C=C\CCCCCCCC(=O)NC(C)c1ccccc1 (stereo not drawn) | 0.79% (inactive) | – |
| Cc1c(N)cccc1[N+](=O)[O-] | 4.73% [at 92.4 µM] (inactive) | – |
| CC(C)OC(=O)C(C)N(C(=O)c1ccccc1)c1ccc(F)c(Cl)c1 (stereo not drawn) | – | 48.6 µM (active) |
| CNCCCN1c2ccccc2CCc2ccccc21 | -9.46% (inactive) | – |
| CCCCC(CC)CN1C(=O)C2C3C=CC(C3)C2C1=O (stereo not drawn) | – | 30.6 µM (active) |
| COC(=O)C1=C(C)NC(COC(N)=O)=C(C(=O)OC(C)C)C1c1cccc(Cl)c1Cl (stereo not drawn) | -8.53% (inactive) | – |
| CCCOC(C(=O)OC1CCN(C)CC1)(c1ccccc1)c1ccccc1 | 8.28% (inactive) | – |
| Clc1ccc(Cn2c(CN3CCCC3)nc3ccccc32)cc1 | – | 11.9 µM (active) |
| Cn1c(=O)cc(Oc2ccc(F)cc2F)c2cnc(NCC(C)(C)O)nc21 | -0.445% [at 92.4 µM] (inactive) | – |
| CCCNCC(O)COc1ccccc1C(=O)CCc1ccccc1 (stereo not drawn) | -0.475% (inactive) | – |
| O=C(Nc1ccccc1)c1ccccc1O | – | 27.3 µM (active) |
| CCCCC1=NC2(CCCC2)C(=O)N1Cc1ccc(-c2ccccc2-c2nn[nH]n2)cc1 | -2.05% (inactive) | – |
| CN1CCC(N(Cc2cccs2)c2ccccc2)CC1 | 1.7% (inactive) | – |
| CCN(CC)CCOC(=O)C(Cc1cccc2ccccc12)CC1CCCO1 (stereo not drawn) | 2.33% (inactive) | – |
| CN(C)CCCN1c2ccccc2Sc2ccccc21 | -0.621% (inactive) | – |
| CN(C)c1ccc(C(c2ccccc2)c2ccc(N(C)C)cc2)cc1 | 9.14% [at 92.4 µM] (inactive) | – |
| COc1ccc(C(=O)c2ccc(OC)cc2O)c(O)c1 | – | 9.76 µM (active) |
| CNCCCCOc1ccccc1Cc1ccccc1 | -16.6% (inactive) | – |

system: not listed separately; experiment: qHTS assay to identify small molecule antagonists of the estrogen related receptor signaling pathway with the pleiotropic PPARgamma coactivator (PGC) from Tox21 10K library - cell viability counter screen (AID 1224840); conditions: PGC/ERR reporter cells viability, CellTiter-Fluor, 17.5 h; series mostly up to 92.4 µM; viability change, negative = cytotoxic: at the top concentration; also: nearly all actives have a fitted effect of over 40% in size
Summary of the method: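 Multiplexed viability counter screen in the PGC/ERR cell line: cells treated with DMSO-dissolved compounds for 17.5 hours at 37 C, then viability measured as CellTiter-Fluor fluorescence.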

| SMILES | viability change, negative = cytotoxic | Potency |
| --- | --- | --- |
| CCOc1ccc(N)c([N+](=O)[O-])c1 | -24.5% (inactive) | – |
| CN1CCC(=C2c3ccccc3Sc3ccccc32)CC1 | -18.2% [at 42.5 µM] (inactive) | – |
| CCCCc1nc2cccnc2n1Cc1ccc(-c2ccccc2-c2nnn[nH]2)cc1 | -9.96% (inactive) | – |
| OCCN1CCN(CCCN2c3ccccc3C=Cc3ccccc32)CC1 | -20.8% [at 42.5 µM] (inactive) | – |
| CC(=O)c1ccc2c(c1)N(CCCN(C)C)c1ccccc1S2 | -20% [at 42.5 µM] (inactive) | – |
| COc1ccc(C(=O)Nc2nc3ccccc3c(NCc3ccccc3)c2C#N)cc1 | -25.5% (inactive) | – |
| Cc1c(N)cccc1[N+](=O)[O-] | -2.26% (inactive) | – |
| CCCCCCCCCCCCCCOS(=O)(=O)O | -22.5% (inactive) | – |
| CCOC(=O)COC(=O)c1cc(Oc2ccc(C(F)(F)F)cc2Cl)ccc1[N+](=O)[O-] | -13% (inactive) | – |
| CNCCCN1c2ccccc2CCc2ccccc21 | -17.9% [at 42.5 µM] (inactive) | – |
| C=CC(=O)OCCOc1ccccc1 | -11.9% (inactive) | – |
| CCOC(=O)C1=C[C@]2(CC)CCCN3CCc4c(n1c1ccccc41)[C@@H]32 | -17.2% [at 42.5 µM] (inactive) | – |
| COc1cc2nc(N(C)CCCNC(=O)C3CCCO3)nc(N)c2cc1OC (stereo not drawn) | -0.953% [at 42.5 µM] (inactive) | – |
| Clc1ccc(Cn2c(CN3CCCC3)nc3ccccc32)cc1 | -10.8% [at 42.5 µM] (inactive) | – |
| Cn1c(=O)cc(Oc2ccc(F)cc2F)c2cnc(NCC(C)(C)O)nc21 | -13.1% (inactive) | – |
| CCCNCC(O)COc1ccccc1C(=O)CCc1ccccc1 (stereo not drawn) | -14.5% [at 42.5 µM] (inactive) | – |
| CCCCC1=NC2(CCCC2)C(=O)N1Cc1ccc(-c2ccccc2-c2nn[nH]n2)cc1 | -15.8% [at 42.5 µM] (inactive) | – |
| CN1CCC(N(Cc2cccs2)c2ccccc2)CC1 | -8.48% [at 42.5 µM] (inactive) | – |
| CCN(CC)CCOC(=O)C(Cc1cccc2ccccc12)CC1CCCO1 (stereo not drawn) | -1.38% [at 42.5 µM] (inactive) | – |
| CCOC(=O)NCCOc1ccc(Oc2ccccc2)cc1 | -13.8% (inactive) | – |
| CN(C)c1ccc(C(c2ccccc2)c2ccc(N(C)C)cc2)cc1 | -23.7% (inactive) | – |
| CNCCCCOc1ccccc1Cc1ccccc1 | – | 29.8 µM (active) |
| O=C1OC(CN2CCOCC2)CN1/N=C/c1ccc([N+](=O)[O-])o1 (stereo not drawn) | 3.61% [at 42.5 µM] (inactive) | – |
